Most compounds without a hit are left out; they make up all but 0.71% or so of the library.
Mac1 fbg inh: CD11b/CD18-fibrinogen binding inhibition | inhibition, % at 10 µM | K562 CD11b/CD18 adhesion to fibrinogen, ATPlite luminescence; Mn2+ added to activate the integrin | AID 1497 | P05107+P11215 | 93,000 compounds, 0.54% hits;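 active = primary inhibition of 50% or more at 10 µM, then 40% or more on retest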
Target sequence (P05107 whole entry, looked up, other chains not shown): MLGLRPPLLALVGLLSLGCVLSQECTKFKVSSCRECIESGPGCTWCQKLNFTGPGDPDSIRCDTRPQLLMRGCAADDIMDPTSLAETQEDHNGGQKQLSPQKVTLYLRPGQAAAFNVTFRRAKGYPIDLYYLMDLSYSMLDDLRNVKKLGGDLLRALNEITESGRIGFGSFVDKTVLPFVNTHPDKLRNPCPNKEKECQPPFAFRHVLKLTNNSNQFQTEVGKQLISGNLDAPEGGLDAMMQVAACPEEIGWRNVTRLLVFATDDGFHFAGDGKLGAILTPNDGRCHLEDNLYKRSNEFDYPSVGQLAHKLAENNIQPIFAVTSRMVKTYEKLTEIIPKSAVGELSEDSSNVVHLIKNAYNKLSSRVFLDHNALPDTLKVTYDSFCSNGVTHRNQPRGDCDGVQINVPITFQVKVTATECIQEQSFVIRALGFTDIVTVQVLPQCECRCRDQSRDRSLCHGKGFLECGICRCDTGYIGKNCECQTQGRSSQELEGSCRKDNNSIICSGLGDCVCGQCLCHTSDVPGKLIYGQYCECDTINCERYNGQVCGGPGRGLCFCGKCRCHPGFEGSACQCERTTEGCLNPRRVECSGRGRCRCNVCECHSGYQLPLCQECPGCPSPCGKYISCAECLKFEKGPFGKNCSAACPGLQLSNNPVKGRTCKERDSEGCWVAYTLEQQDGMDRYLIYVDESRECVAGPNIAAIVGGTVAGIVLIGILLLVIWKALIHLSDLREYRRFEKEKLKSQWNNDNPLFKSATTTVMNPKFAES
sdo1 growth: restores growth of sdo1-depleted yeast. 140,000 compounds, 0.21% hits. z-score at 10 µM. S. cerevisiae sdo1-depleted JHY4D growth rescue, OD600 30 h; stronger effect = higher value; pdr5 snq2 efflux-pump mutant strain;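 active = z-score above 3 at both the 24 hr and the 30 hr optical density reads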
Phagocytosis inh: blocks phagocytosis by macrophages | J774A.1 macrophage IgG-bead phagocytosis, imaging | inhibition, % at 5 µM | 110,000 compounds, 0.07% hits | AID 1029;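 active = inhibition above the mean of the plate negative controls plus 5 SD, cut at about 13% in these data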;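 note: phagocytic index as fraction of beads internalized from green versus red external bead signal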
Mac1 fbg enh: increases human CD11b/CD18 adhesion to fibrinogen; 93,000 compounds, 0.07% hits; activation, % at 10 µM; AID 1499; P05107+P11215; K562 CD11b/CD18 adhesion to fibrinogen, ATPlite luminescence;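 active = 10 µM primary screen giving 50% or more activity, confirmed by 40% or more on retest at that dose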
sdo1 rescue conf: SDO1-depleted yeast growth rescue confirmation; shares compounds with sdo1 growth; S. cerevisiae JHY4D (SDO1-depleted) growth rescue, OD600, 30 h; stronger effect = higher value; efflux-deficient strain, SNQ2 and PDR5 mutated; OD recovery (test concentration not listed); 440 compounds, 44% hits; AID 949;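 active = yeast growth recovered at 30 hours, either rising with dose fitted slope above 0.001 or with average optical density gain above 0.07, some results past the limit were not filed as active; inactive = growth falling with dose or no effect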
Each line names hits and unclear results; the compound was inactive in the other large screens (follow-up assays come after a bar, where shown).

Cn1ncnc2c(=O)n(C)c(=O)nc1-2	Mac1 fbg inh 71 (no result: sdo1 growth)
CCn1cc(/C=C2/CC3C4CC=C5CC(O)CCC5(C)C4CCC3(C)C2=O)c(C)n1 (centres undefined)	none (no result: Mac1 fbg inh, Phagocytosis inh, Mac1 fbg enh)
O=C(NC1CN2CCC1CC2)c1ccc(-c2ccc([N+](=O)[O-])cc2)o1 (centres undefined)	none (no result: Mac1 fbg inh, Mac1 fbg enh)
CC12CN3CC(C)(CN(C1)C3c1cccs1)C2O (centres undefined)	none
Cn1c(=O)cc(OCC(=O)N2CCC3(CC2)OCCO3)c2ccccc21	none (no result: Mac1 fbg inh, Mac1 fbg enh)
CCCCN1C(=O)/C(=C\c2ccco2)C(=O)N(CCc2ccccc2)C1=O	sdo1 growth 10 (no result: Mac1 fbg inh, Phagocytosis inh, Mac1 fbg enh) | sdo1 rescue conf inactive
CN1CCN(C(=O)COc2ccc(-c3nc4ccccc4s3)cc2)CC1	Mac1 fbg inh 93
CN(C)CCN=Cc1c(O)n(-c2cccc(C(F)(F)F)c2)c(=O)[nH]c1=O	none
Cn1nc(-c2ccc(OCC(=O)N3CCN(Cc4ccccc4)CC3)cc2)c2ccccc2c1=O	Mac1 fbg inh 71 (no result: Phagocytosis inh)
CC(C)NS(=O)(=O)c1ccc(OCC(=O)N2CCN(C)CC2)cc1	none
Cc1c(C(c2ccc(O)cc2)c2c(O)c3ccccc3oc2=O)c(=O)n(-c2ccccc2)n1C (centres undefined)	sdo1 growth 3.4 (no result: Mac1 fbg inh, Phagocytosis inh, Mac1 fbg enh) | sdo1 rescue conf inactive
Cn1c(=O)cc(SCC(=O)N2CCC3(CC2)OCCO3)c2ccccc21	sdo1 growth 3.4 | sdo1 rescue conf 0.071

Compound activity as filed in PubChem.
